Screening data (PubChem)
Compounds with a hit are over-represented: about 2.4% of the library has one in this group of screens.
ATXN viability – cell viability loss in ATXN counter-screen | S2 cells (HEK-293 line with an ATXN2-luciferase reporter) viability, CellTiter-Fluor protease fluorescence, 24 h | Potency, µM (series often up to 56.7 µM), usual class: cytotoxic | 400,000 compounds, 0.49% hits; further: nearly all actives have a fitted effect of over 40% in size
ATXN2 expr inh – inhibitors of ATXN2 expression; Potency, µM (highest dose often 57 µM), for inactives: at the highest dose activity change, negative = inhibition, usual class: inhibitors; HEK-293 ATXN2-luciferase reporter, luminescence, 24 h; 360,000 compounds, 0.72% hits; AID 1745845; further: on the % scale 0 is the no-effect control and ±100 the full control effect; nearly all actives have a fitted effect of over 55% in size
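ATXN2-luciferase reporter cells (luciferase flanked by upstream and downstream ATXN2 gene portions) were treated 24 h at 37 °C with compounds at up to 57 uM. SteadyGlo luminescence gave expression; GF-AFC fluorescence gave viability.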
HepG2 tox – counter-screen for TGF-b inhibitors: cytotoxicity in HepG2 cells | HepG2 CAGA-GFP viability, ATP luminescence, 18 h | Potency, µM (titrated, usually from 46.1 µM), without a hit: at the highest dose activity change, negative = cytotoxicity, hits mostly cytotoxic | 410,000 compounds, 0.76% hits | AID 588856
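CellTiter-Glo luminescence gave cytotoxicity after 18 hours at 37 degrees C. The cells were HepG2 CAGA-GFP in 1% FBS DMEM, stimulated with 500 pg/mL TGF-beta after compound addition. %Activity was normalised to no-cell wells (complete cell-killing) and DMSO (no toxicity), and curves were fitted and classified.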
Anesthetic bind – candidate novel general anesthetic via apoferritin binding; P02791; apoferritin/1-aminoanthracene competitive binding, fluorescence; Potency, µM (doses to about 77.5 µM), inactives show at the highest dose activity change, negative = displacement, hits mostly inhibitors; 350,000 compounds, 0.074% hits; AID 485281; further: on the % scale 0 is the no-effect control and ±100 the full control effect; nearly all actives have a fitted effect of over 20% in size
Target sequence (P02791 2-175 limits assumed): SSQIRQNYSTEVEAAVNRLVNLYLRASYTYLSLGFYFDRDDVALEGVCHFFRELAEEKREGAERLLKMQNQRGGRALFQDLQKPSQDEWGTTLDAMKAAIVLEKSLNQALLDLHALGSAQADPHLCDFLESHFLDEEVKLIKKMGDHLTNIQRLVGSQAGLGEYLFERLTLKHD
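Concentration-response curves derived by four-parameter Hill fitting of normalized fluorescence, where compounds displaced 1-AMA from 10 uM horse apoferritin following a brief 10 min room-temperature incubation; propofol titration acted as positive control.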
TGFb SMAD3 inh – TGF-b pathway inhibition; HepG2 CAGA-GFP TGF-b/SMAD3 reporter, GFP fluorescence, 18 h; TGF-beta stimulated, 500 pg/mL final; Potency, µM (titrated, usually from 46.1 µM), for the others: at the highest dose activity, negative = inhibition, hits mostly inhibitors; 410,000 compounds, 1.2% hits; AID 588855; further: on the % scale 0 is the no-effect control and ±100 the full control effect; nearly all actives have a fitted effect of over 65% in size
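Smad-responsive CAGA-GFP expression was quantified in HEPG2 cells exposed to compounds and 500 pg/mL final TGF-beta for 18 h at 37 degrees C; unstimulated wells defined full inhibition.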
Numbers without * were called inactive; i = inactive; u = inconclusive; x = not tested or not shown; [ ] = remark or other dose. The call rests on the fitted dose curve; in most records, active means well fitted curve in the direction sought with a large enough effect; inconclusive means small, poorly fitted or top-dose-only effect, or another doubt; inactive means no such curve, though single readings can be large; an effect the other way counts as inactive or inconclusive. Potency means the concentration at half of the fitted maximal effect.

SMILES	ATXN viability	ATXN2 expr inh	HepG2 tox	Anesthetic bind	TGFb SMAD3 inh
CCOc1cc(/C=C2\SC(=S)N(NS(=O)(=O)c3ccccc3)C2=O)ccc1O	11.2µM*	x	-23.2%	-11.9%	3.2%
CC1Cc2ccccc2N1S(=O)(=O)c1cccc(C(=O)NCc2ccncc2)c1 (stereo not given)	i	-12.9%	-30.6%	x	u
CN[C@@H](C)C(=O)N[C@H]1CCCC[C@H]2CC[C@@H](C(=O)N[C@@H](c3ccccc3)c3cn(CCCCc4ccc(CCCCn5cc([C@@H](NC(=O)[C@@H]6CC[C@@H]7CCCC[C@H](NC(=O)[C@H](C)NC)C(=O)N76)c6ccccc6)nn5)cc4)nn3)N2C1=O	x	-2.6%	x	x	x
O=C1CC(c2ccccc2)Cc2[nH]c(=O)c(C(=O)O)cc21 (stereo not given)	x	x	-7.7%	x	-11.0%
COc1ccc(OC)c(NC(=O)c2cnc(Nc3ccc(C)c(Cl)c3)c3ccccc23)c1	x	5.5%	1.2%	187.7%	-19.3%
Cc1ccc(CN2C(=O)C(O)(c3c[nH]c4ccccc34)c3cc(Cl)ccc32)cc1 (stereo not given)	i	u	12.6µM*	-20.3%	2.82µM*
CCOc1ccccc1NC(=S)N1CCC(NC(=O)C(C)(C)C)CC1	u	-22.4%	10.4%	-3.3%	18.0%
COc1ccc(CC(=O)Nc2ccc(S(=O)(=O)N3CCCC3)cc2)c(OC)c1	i	-17.5%	-3.1%	x	-2.7%
O=C1C(NS(=O)(=O)c2cccs2)=C(N2CCOCC2)C(=O)c2ccccc21	i	-20.7%	-157.9%	-1.6%	u
COCCCNC(=O)C1CCN(C(=O)c2cc3sccc3n2Cc2ccc(F)cc2)CC1	i	5.6%	-18.8%	-16.0%	0.7%
O=S(=O)(Nc1cc(Sc2cccc3cccnc23)c(O)c2ccccc12)c1ccccc1	x	x	x	-7.9%	x
O=c1c2cc3c(cc2[nH]c(=S)n1C1CCN(Cc2ccccc2)CC1)OCO3	i	-13.8%[11.3 µM]	-2.0%	-13.2%	3.6%
CC(NC(=O)Cn1cccc1)c1ccccc1 (stereo not given)	i	5.8%	7.4%	3.3%	0.0%
Cc1ccccc1NC(=O)Cc1nc(COC(=O)c2ccc(S(C)(=O)=O)c([N+](=O)[O-])c2)cs1	u	x	-79.0%	x	12.6µM*
CCCCC(=O)NS(=O)(=O)c1ccc(NS(C)(=O)=O)cc1	i	-17.1%	31.0%	-1.0%	24.3%
C/C(Cn1nnc([N+](=O)[O-])n1)=N\NC(=O)c1ccc(O)cc1	u	x	-31.0%	-10.2%	11.2µM*
COc1ccc(Nc2nc(N)c(C(=O)c3ccc(OC)cc3)s2)cc1	u	u	-153.4%	-0.5%	12.6µM*
COc1ccc(Cn2c(SCc3cc(C)ccc3C)nc3cc(OC)c(OC)cc3c2=N)cc1	x	x	10µM*	u	-4.0%
CCN1CCN(C(=O)Cn2ncc3c4ccccc4n(Cc4c(C)cc(C)cc4C)c3c2=O)CC1	x	x	-95.8%	0.1%	15.8µM*
Cc1cc(=O)[nH]c(N=N/C(=N/Nc2ccccc2C)c2ccccc2)n1	u	2.51µM*	-9.0%	-14.6%	-4.3%
Cc1ccc(NC(=O)c2ccc([N+](=O)[O-])o2)c(C)c1	i	-7.3%	-79.9%	-9.5%	12.6µM*
COc1cc(Nc2nc(SCC(=O)c3ccc(Br)cc3)nc3ccccc23)cc(OC)c1	x	x	10µM*	-9.8%	u
Cc1ccc(Nc2nc(NCCO)c3ccccc3n2)cc1C	i	-20.0%	-64.9%	-21.4%	14.1µM*
COc1cccc(CNC(=O)c2c(OC)cc(=O)n3c2CCN(C(=O)c2ccc(Cl)cc2)CC3)c1	i	x	x	x	x
COc1cc(C(CCN2CCOCC2)c2c(OC)cc(OC)c3c(-c4ccccc4)cc(=O)oc23)cc(OC)c1OC (stereo not given)	u	-21.9%	11.2µM*	-15.7%	u
SMILES	ATXN viability	ATXN2 expr inh	HepG2 tox	Anesthetic bind	TGFb SMAD3 inh
Cn1c(=O)c2c(nc(CN3CCc4ccccc4C3)n2CC(=O)c2ccccc2)n(C)c1=O	i	-4.9%	-30.8%	x	7.94µM*
Cc1ccc(S(=O)(=O)N2CCN(C(=O)CSC(=S)N3CCCC3)CC2)c(C)c1	u	u	10µM*	x	11.2µM*
COc1ccc(CNC(=O)c2cnn(-c3ncc4c(n3)-c3ccccc3CC4)c2C)cc1OC	i	x	x	x	x
COc1ccccc1NS(=O)(=O)c1cccc(C(=O)N/N=C/c2ccc([N+](=O)[O-])o2)c1	u	u	-110.3%	x	7.08µM*
CCOC(=O)CCN1C(=O)[C@H]2[C@H]3[C@H](O)[C@H](O)C/C(=N/NC(=O)OCc4ccccc4)[C@H]3CC[C@@H]2C1=O	x	x	x	-5.0%[15.3 µM]	x
CC(=O)N[C@@H](C)c1nc2ccccc2n1CCCN1CCN(c2nc(-c3ccc(C)cc3)cs2)CC1	u	u	-11.0%	-11.7%	8.91µM*
